Results on 26 molecules are retold here after PubChem BioAssay (NCATS).

Results filed as inconclusive are left out. Calls of active or inactive are those of the source. Unless noted, calls come from the whole dose curve; as a rule, active = well fitted curve in the direction sought with a large enough effect; inconclusive = small, poorly fitted or top-dose-only effect, or another doubt; inactive = no such curve, though single readings can be large; an effect the other way counts as inactive or inconclusive.

A short description of test [1]: SW1088 Cancer Cell Toxicity qHTS against the NCATS CANVASS Library (AID 1347350). For activity change, negative = cytotoxicity: % is set by controls: 0 for no effect and ±100 for the full control effect. Note: nearly all actives have a fitted effect of over 75% in size. Note: potency is the fitted concentration of half-maximal effect. The method in brief:
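In this cytotoxicity screen, 1000 cells per well rested 4 hours, then received compound (11 concentrations) for a 72-hour incubation; an ATP-dependent luminescent signal (CellTiter-Glo) was the endpoint.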

The nature of test [2]: Secretion counterscreen for inhibitors of the SERCaMP assay screened against the NCATS CANVASS Library (AID 1347390). For activity change, negative = inhibition: % is set by controls: 0 for no effect and ±100 for the full control effect.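 Note: light from luciferase secreted into medium read as a measure of general secretion.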 Note: potency is the fitted concentration of half-maximal effect. In outline: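 Counterscreen for secretory-pathway interference: after 4 h attachment, SH-SY5Y-GLuc cells were exposed 20 hours to compounds (final 0.001 - 77 uM), then coelenterazine added and GLuc luminescence recorded; Brefeldin A served as control.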
In general terms: A counterscreen serves to expose hits that act by an unwanted route or on another target.

Test [3] is described as follows: qHTS for inhibitors of ER calcium dysfunction: SERCaMP assay screened against the NCATS CANVASS Library (AID 1347393).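 For activity change, negative = inhibition: % is set by controls: 0 for no effect and ±100 for the full control effect; lower secreted reporter signal means inhibitor of ER calcium depletion.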 Note: nearly all actives have a fitted effect of over 40% in size. Note: potency is the fitted concentration of half-maximal effect. The method in brief: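 Thapsigargin-induced ER calcium depletion drives GLuc-SERCaMP secretion from SH-SY5Y cells; compounds given 16 h beforehand were scored by lowered coelenterazine luminescence after 4 h challenge.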
(In qHTS, concentration-response curves come from the screen itself.)

Test [4] is described as follows: qHTS for Antimalaria activity screened against the NCATS CANVASS Library (AID 1347380).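 For activity change, negative = inhibition: Plasmodium falciparum strain Dd2 asexual parasites grown in red blood cells.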 Note: nearly all actives have a fitted effect of over 40% in size. Note: potency is the fitted concentration of half-maximal effect. In outline:
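P. falciparum Dd2-infected RBCs (2.5% hematocrit final, 0.3% parasitemia) in Albumax II RPMI were exposed to compounds in an 11-point qHTS series for 72 h at 37C under 5% O2/5% CO2, then lysed with SYBR Green.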

Test [5] can be described thus: qHTS assay for small molecule disruptors of mitochondrial membrane potential screened against the NCATS CANVASS Library (AID 1347389). Note: nearly all actives have a fitted effect of over 60% in size. Note: potency is the fitted concentration of half-maximal effect. The method in brief:
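HepG2 cells (2,000/well) were plated overnight at 37C, exposed to compound for 1 hr at 37C/5% CO2, then loaded with Mito-MPS dye for 30 min. Depolarization was read as a drop in red (590 nm) to green (535 nm) fluorescence ratio.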

The nature of test [6]: HPAF-II Cancer Cell Toxicity qHTS against the NCATS CANVASS Library (AID 1347346). For activity change, negative = cytotoxicity: % is set by controls: 0 for no effect and ±100 for the full control effect. Note: nearly all actives have a fitted effect of over 55% in size. Note: potency is the fitted concentration of half-maximal effect. The method in brief:
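HPAF-II cells were seeded at 1000 cells/well, allowed to settle for 4 h at 37 degrees C, then exposed to compounds in an 11-point series for 72 h. Viability was read by CellTiter-Glo luminescence.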

Test [7] in a line: DH5-alpha competent E. coli microbial cell viability qHTS against the NCATS CANVASS Library (AID 1347377). Particulars: outcome: dose series up to 46.1 µM unless noted. In outline:
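DH5-alpha E. coli suspension (0.9 OD culture diluted to 0.2 OD) exposed to compounds in an 11-point series, overnight at 37C, 5% CO2. Viability read as ATP by BacTiter-Glo luminescence after 20 min at room temperature.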

A short description of test [8]: qHTS for Activators of p53 Stress Response Pathway screened against the NCATS CANVASS Library (AID 1347388). For activation: 0% is about no effect. Note: potency is the fitted concentration of half-maximal effect. In outline:
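Beta-lactamase reporter driven by p53 response elements in HCT-116 cells, read as the 460 nm/530 nm emission ratio after CCF4 loading, following 16 h of exposure to an 11-point series. Cell viability was measured in the same wells by CellTiter-Glo luminescence.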

Test [9] is described as follows: HEK-293 Cancer Cell Toxicity qHTS against the NCATS CANVASS Library (AID 1347355). For activity change, negative = cytotoxicity: % is set by controls: 0 for no effect and ±100 for the full control effect. Note: nearly all actives have a fitted effect of over 65% in size. Note: potency is the fitted concentration of half-maximal effect. In outline: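 Cells were seeded at 1000 per well and allowed to settle 4 hours at 37 degrees C before pin transfer of compounds as an 11-point series. Viability was read by CellTiter-Glo luminescence after 72 hours' exposure.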
The nature of test [10]: qHTS Assay for Lipid Storage Modulators (AID 1519; calls by dose curve). Conditions: Drosophila S3 cells, BODIPY lipid droplet/cell ratio, laser cytometry, cells loaded with oleic acid. The method in brief: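 Cells seeded at 5,000 per well were treated with compounds over a concentration series and loaded with oleic acid (400 uM, as added). Lipid droplet fluorescence (488 nm excitation, 500-530 nm channel) was read by laser-scanning cytometry and normalized to 20 uM Triacsin C.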

Test [11] addresses Ubiquitin carboxyl-terminal hydrolase 1 (Homo sapiens) (UniProt O94782). In words: Inhibitors of USP1/UAF1: Pilot qHTS (AID 504865).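 Note: rhodamine fluorescence freed from ubiquitin-rhodamine substrate followed over time; top concentration of the series differs between compounds; % is set by controls: 0 for no effect and ±100 for the full control effect; nearly all actives have a fitted effect of over 35% in size.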 The method in brief: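 Deubiquitinase activity followed as kinetic rhodamine fluorescence release from 150 nM Ub-Rho. 1 nM USP1/UAF1 with compound, after 15 min room-temperature preincubation, in HEPES pH 7.8 buffer containing TCEP, EDTA, BSA and Tween-20.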

Chain of Ubiquitin carboxyl-terminal hydrolase 1 (Homo sapiens) (O94782 whole entry, looked up): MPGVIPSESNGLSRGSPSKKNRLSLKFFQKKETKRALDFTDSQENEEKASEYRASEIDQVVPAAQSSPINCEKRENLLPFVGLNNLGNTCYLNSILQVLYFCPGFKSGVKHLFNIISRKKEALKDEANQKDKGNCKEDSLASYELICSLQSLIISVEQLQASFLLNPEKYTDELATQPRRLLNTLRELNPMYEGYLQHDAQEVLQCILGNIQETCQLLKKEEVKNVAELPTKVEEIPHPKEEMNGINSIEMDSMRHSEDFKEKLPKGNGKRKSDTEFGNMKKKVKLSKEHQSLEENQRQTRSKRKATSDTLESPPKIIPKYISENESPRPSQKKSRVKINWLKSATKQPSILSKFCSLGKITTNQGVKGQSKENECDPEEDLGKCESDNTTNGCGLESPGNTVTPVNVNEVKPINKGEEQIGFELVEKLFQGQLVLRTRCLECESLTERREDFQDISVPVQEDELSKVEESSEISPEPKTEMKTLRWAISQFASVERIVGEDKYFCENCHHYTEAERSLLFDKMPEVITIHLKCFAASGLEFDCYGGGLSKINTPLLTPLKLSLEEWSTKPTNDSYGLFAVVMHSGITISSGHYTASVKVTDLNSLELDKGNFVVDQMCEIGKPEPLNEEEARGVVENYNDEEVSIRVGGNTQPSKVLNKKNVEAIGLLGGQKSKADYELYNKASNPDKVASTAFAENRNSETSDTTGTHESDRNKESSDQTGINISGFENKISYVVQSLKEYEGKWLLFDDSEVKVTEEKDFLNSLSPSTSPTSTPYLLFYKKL

Take `CO[C@@H]1C[C@@H](C[C@H]2CC[C@H](C)[C@H]([C@@H](C)C(=O)O)O2)O[C@]2(O[C@](C)([C@H]3CC[C@@](C)([C@@H]4O[C@@H]([C@H]5O[C@](C)(O)[C@H](C)C[C@@H]5C)C[C@@H]4C)O3)C[C@H]2C)[C@@H]1C`: the Potency in test [1] was 0.0168 µM (active); in [2], 0.484 µM (active). In addition, the Potency result in test [3] is “inactive”.

With `C=C1C[C@@]23C=CC(=O)[C@@](C)(CCC(=O)Nc4c(O)ccc(C(=O)O)c4O)C2C[C@@H]1C(O)C3` (some centres undefined), the Potency entry in test [1], in test [4], in test [5] and in [2] was “inactive” throughout.

Consider `COc1ccc2oc3c(OC)c(OC)c(OC)c(OC)c3c(=O)c2c1`, for which the activity change, negative = cytotoxicity in [6] was -3.19% [at 7.64 µM] (inactive). In addition, the outcome in test [7] is “inactive [at 9.19 µM]”. For the same molecule, in test [8], the activation was -1.1% [at 9.19 µM] (inactive). Besides, the activity change, negative = inhibition in test [3] was -15.7% [at 15.3 µM] (inactive).

Turning to `C[C@@]12CCC[C@@](C)(C(=O)O)[C@H]1CC[C@]13C[C@H]4C[C@H](O[C@@]4(C)C1)[C@H]32`, the Potency entry in test [6], in test [1], in test [9], in test [8], in test [2] and in [3] was “inactive” each time. For the same molecule, the outcome in test [7] was inactive.

Take `C[C@@H]1C[C@H]2C[C@]3(CCCCN3C)[C@@H]3C[C@H]2[C@H](C1)N(C)C3`: the Potency entry in [6], in [8] and in test [5] was “inactive” in each case.

For the molecule `COC1C(O)C(OC(N)=O)C(Oc2ccc3c(O)c(NC(=O)c4ccc(O)c(CC=C(C)C)c4)c(=O)oc3c2C)OC1(C)C` (centres undefined), the Potency entry in test [6] and in test [9] was “inactive” in each case.

For the molecule `CC(C)(Br)[C@@H](Cl)C[C@H](Br)[C@](C)(Cl)/C=C/Br`, the Potency in test [6] was 26.6 µM (active); in [5], 16.6 µM (active); in test [3] it was 21.6 µM (active). Further, the Potency result in test [8] and in test [2] was “inactive” each time.

With `C/C=C1/CC[C@@H]2c3[nH]c4ccccc4c3CCN2C1`, the Potency entry in test [6] and in test [1] was “inactive” each time. Moreover, in [7], the molecule was called inactive.

As for `C=C(C)CC[C@H](Cc1c(O)cc(O)c2c1O[C@H](c1ccc(O)cc1O)CC2=O)C(=C)C`, the Potency entry in test [6] and in test [8] was “inactive” each time. Besides, the Potency in test [5] was 18.6 µM (active).

Consider `CN1C(=O)[C@]23SS[C@@]1(C)C(=O)N2[C@H]1Nc2ccccc2[C@]1(c1c[nH]c2ccccc12)[C@@H]3O`, for which the values for the Potency in [6], in test [1] and in [2] were 0.841 µM (active), 0.237 µM (active) and 1.72 µM (active), respectively. Further, the call in test [7] was inactive.

Turning to `CCCCCC[C@H](CCCCC[C@@H](O)C(N)=O)OC(=O)[C@@H]1CC=CN1C(=O)c1ccccc1O`, the Potency result in [6], in test [9], in test [2] and in test [3] was “inactive” in each case.

Turning to `CN1CCc2cc3c(c4c2[C@H]1[C@@H](O)c1ccccc1-4)OCO3`, the Potency entry in test [1] is “inactive”. The Potency in test [9] was 23.5 µM (active); in test [8], 26.3 µM (active); in test [5] it was 11.7 µM (active); in test [3], 34.3 µM (active).

Turning to `CN1CC[C@]2(c3cccc4c3N[C@@H]3N(C)CC[C@]43[C@@]34CCN(C)[C@@H]3Nc3ccccc34)c3ccccc3N[C@H]12`, the Potency entry in test [8] and in test [5] was “inactive” in each case.

In the case of `CN1CC[C@]2(c3cccc4c3N[C@@H]3N(C)CC[C@]43[C@@]34CCN(C)[C@@H]3Nc3c([C@]56CCN(C)[C@H]5Nc5ccccc56)cccc34)c3ccccc3N[C@H]12`, the Potency in [9] was 2.96 µM (active).

On to `CC1=CC[C@@]2(C[C@@H]1O)[C@@H](C(=O)O)CC[C@H]2C(C)C`, for which the Potency result in test [6] and in test [8] was “inactive” each time.

For the molecule `C/C=C/C(=O)[C@@H](C)C1=CC(=O)C2=C(O[C@@]34CC[C@H](O)C(C)(C)[C@@H]3CC[C@H](C)[C@@]4(C)C2)C1=O`, the values for the Potency in test [1] and in [5] were 7.49 µM (active) and 16.6 µM (active), respectively. Besides, the call in test [7] was inactive.

Regarding `COc1cc(/C=C/C(=O)O)ccc1O`, the activity change, negative = inhibition in [10] (at 57.5 µM (top of the series)) is 8.29% (inactive). Besides, the max response in [10] (measured here: cell count channel max response) came to 5.04%; in test [10] (measured here: lipid channel max response), 17.5%. For the same molecule, the Potency entry in test [11], in test [1], in test [9], in test [8], in test [5] and in test [3] was “inactive” throughout.

As for `C[C@@H]1O[C@@H](Oc2c(-c3ccc(O)cc3)oc3cc(O)cc(O)c3c2=O)[C@H](O)[C@H](O)[C@H]1O`, the Potency result in test [6], in [9] and in [3] was “inactive” each time. Moreover, the molecule was classed as inactive in [7].

Consider `C/C(=C\[C@H](C)C(=O)CCCC1CC(=O)NC(=O)C1)C(O)[C@@H](C)[C@H](O)C/C=C/CC/C=C/C(=O)O` (some centres undefined), for which the Potency entry in test [9], in test [8], in test [2] and in test [3] was “inactive” in each case. The molecule was classed as inactive in test [7].

Regarding `C[C@]12CC[C@]3(C1)[C@H](CC2=O)CC(OC(=O)c1ccccc1)[C@H]1[C@@](CO)(C(=O)O)CCC[C@@]13C` (some centres undefined), the Potency entry in test [6], in test [1] and in test [8] was “inactive” in each case. Moreover, the call in [7] was inactive.

Take `C/C1=C\CC(=O)/C=C/C=C\c2csc(n2)[C@@H](C)NC(=O)C[C@@](S)([C@@H](C)C(=O)O)CC1`: the Potency result in test [1], in [8], in test [5] and in [2] was “inactive” in each case.

With `CCCCCCC[C@@H](C/C=C/CCC(=O)NCCc1c[nH]c2ccccc12)OC`, the Potency result in [8] is “inactive”. In addition, the Potency in [3] is 34.3 µM (active).

For the molecule `C=C1C[C@@]23C=CC(=O)[C@@](C)(CCC(=O)Nc4c(O)ccc(C(=O)O)c4O)C2C[C@@H]1CC3O` (some centres undefined), the Potency result in test [4], in test [8], in test [5], in test [2] and in test [3] was “inactive” each time.

For `C[C@@H]1O[C@@H](O[C@@H]2[C@@H](O)[C@H](O[C@@H]3[C@@H](O)[C@@H](O)C(O[C@H]4[C@H](OC(=O)[C@]56CCC(C)(C)C[C@H]5C5=CCC7[C@@]8(C)C[C@H](O)[C@H](O[C@@H]9C[C@H](CO)[C@@H](O)[C@H](O)[C@H]9O)[C@@](C)(CO)C8[C@H](O)C[C@@]7(C)[C@]5(C)CC6)OC[C@H](O)[C@@H]4O)O[C@H]3C)OC[C@H]2O)[C@H](O)[C@H](O)[C@H]1O` (some centres undefined), the Potency result in test [6], in [1], in test [9] and in [3] was “inactive” in each case. For the same molecule, in [7], the call was inactive.

Turning to `COc1ccc(/C=C2\COc3cc(O)ccc3C2=O)cc1`, the Potency entry in test [2] was “inactive”.

For `C[C@@H](O)[C@H]1OC(=O)C=C2[C@]3(C)[C@H]4[C@H](OC(=O)[C@@]4(C)[C@@H](O)[C@H]4O[C@H]43)[C@H]3O[C@@]231`, the Potency is 1.48 µM (active) in test [9], 0.594 µM (active) in test [4] and 3.84 µM (active) in [2]. The call in test [7] was inactive. Moreover, in [5], the Potency entry is “inactive”.
